Experimental data published in PubChem BioAssay AID493085 (Broad Institute, 2011).
Among all 2,400 compounds or so, about 360 (15%) were called active. Inconclusive results (about 5%) are left out.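 How the source made its calls: active means falling-signal curve with half-maximal concentration at or below ten times the top tested dose; inconclusive means flat fit at 30 to 70% inhibition, or poor fit; inactive means signal rise, flat within 30%, or potency beyond limit.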 These entries were drawn from the full list. Entries with a potency or affinity are not part of this list.

Assay: dox-induced RFP signal loss in R4-3T3 cells – cell-based, NIH3T3 R4, HSE-GFP and Tet-On RFP, cherry-pick, set 3, dose response (AID 493085);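 further: cells heat shocked 2 h at 42 °C with doxycycline to induce reporters; 0% = neutral control wells and -100% = didemnin B control at 400 nM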
Conditions: NIH3T3 R4 HSE-GFP/Tet-RFP reporter, fluorescence, 48 h; series mostly up to 19.5 µM; activity change, negative = inhibition: at the top concentration

SMILES | activity change, negative = inhibition
CCC1CCCCN1C(=O)c1cc2c(=O)n3cccc(C)c3nc2s1 (configuration not stated) | -4.77% (inactive)
CN(C)c1ccc(C2Nc3ccccc3C(=O)N2CCCN2CCOCC2)cc1 (configuration not stated) | -11.3% (inactive)
NC(=O)C1CCN(CC(=O)Nc2nc(-c3ccccc3)cs2)CC1 | 1.54% (inactive)
O=C(c1c(F)cccc1F)N1CCN(c2ccccc2F)CC1 | -12.1% (inactive)
Cc1cc(C(=O)NC2CCCN(Cc3ccc(Cl)cc3)C2)n(C)n1 (configuration not stated) | 7.47% (inactive)
O=Cc1ccc(OC(=O)Cc2ccc(F)cc2)cc1 | -3.08% (inactive)
CC(=NCCc1ccccc1)C1=C(O)CSC1=O | -2.37% (inactive)
COc1ccc(CNC(=O)C(=O)c2cn(CC(=O)N3CCOCC3)c3ccccc23)cc1 | -4.86% (inactive)
CC(=O)Nc1ccc(NC(=O)CSc2cn(CC(=O)N3CCOCC3)c3ccccc23)cc1 | 3.01% (inactive)
Cc1ccc(N2C(=O)c3ccccc3C2Nc2ccccc2F)nc1 (configuration not stated) | -6.19% (inactive)
N#Cc1c(NC(=O)CSc2ncccn2)oc(-c2ccccc2)c1-c1ccccc1 | 8.77% (inactive)
Cc1ccc([N+](=O)[O-])cc1NC(=O)CSc1n[nH]c(-c2cccnc2)n1 | -1.6% (inactive)
CC(C)(C)OC(=O)C1C(=O)CC(C)(O)C(C(=O)OC(C)(C)C)C1c1cccnc1 (configuration not stated) | -6.17% (inactive)
CCC(=O)N1CCc2cc(S(=O)(=O)NCCC(=O)Nc3ccccc3C)ccc21 | -3.98% (inactive)
Cc1onc(-c2ccccc2)c1C(=O)Nc1sc2c(c1C(N)=O)CCC2 | -7.58% (inactive)
C/C(CC(=O)Nc1ccc(N(C)C)cc1)=N\NC(=O)Cc1csc(N)n1 | -0.381% (inactive)
OC(COc1c(F)cc(Br)cc1F)CN1CCN(c2ccc(F)cc2)CC1 (configuration not stated) | 4.39% (inactive)
COc1cccc(NC(=S)N(CCC(C)C)C2CCN(C(C)=O)CC2)c1 | 7.46% (inactive)
O=C1CCC(=O)N1CNc1ccccn1 | -21.2% (inactive)
CCn1c(=O)c(C(=O)Nc2ccccc2F)c(O)c2ccccc21 | 22.5% (inactive)
Cn1c(C(=O)NN)cc2cc(OCc3ccccc3)ccc21 | -7.37% (inactive)
COc1ccc(N2CC(C(=O)Nc3nnc(C4CCCCC4)s3)CC2=O)cc1 (configuration not stated) | -9.73% (inactive)
COc1ccc2nc(NC(=O)CN3CCOCC3)sc2c1 | -2.22% (inactive)

SMILES | activity change, negative = inhibition
O=C(c1ccc(F)cc1)N1CCCC(N2CCN(Cc3ccc4c(c3)OCO4)CC2)C1 (configuration not stated) | -4.52% (inactive)
COc1nc(-c2ccccc2)c2cc(Br)ccc2n1 | -15.5% (inactive)
COc1ccc(OC(C)C(=O)N2CCC(C)CC2)cc1 (configuration not stated) | -3.93% (inactive)
CCOC(=O)c1ccc(NC(=S)Nc2ccccc2N)cc1 | -7.45% (inactive)
CCOC(=O)c1ccc(NC(=O)Oc2ccccc2)cc1 | -4.21% (inactive)
COc1ccc(-n2c(-c3ccc(F)cc3)cnc2SCC(=O)NCc2ccco2)cc1 | -3.84% (inactive)
Cc1cc2cc(CCNC(=O)C(=O)c3c[nH]c4ccccc34)c(=O)[nH]c2cc1C | -3.78% (inactive)
CC(c1ccccc1)N1CCN(C(=O)CCl)CC1 (configuration not stated) | 2.46% (inactive)
O=C(Nc1ccc(Cl)cn1)c1ccc2c(Cl)c3c(nc2c1)CCC3 | 23% (inactive)
O=C(CSc1ccccc1)Nc1cccc(NC(=O)c2ccco2)c1 | -6.38% (inactive)
CC(=O)COc1ccccc1OC(=O)c1ccco1 | 3.47% (inactive)
N/C(=N\c1nc2ccccc2o1)NC(=O)c1ccc(Cl)cc1 | 4.58% (inactive)
Cc1nnc(N2C(=O)c3cccc4cccc(c34)C2=O)s1 | -1.34% (inactive)
COc1cccc(NC(=O)N2CCCC2C(=O)NC(C)C)c1 (configuration not stated) | 8.18% (inactive)
COc1nn(-c2ccccc2)c(=O)c(Cl)c1Cl | -66.5% (inactive)
CCOC(=O)c1cnn(-c2ccccc2)c1-n1cccc1 | -4.52% (inactive)
O=C(C1CCC(CNS(=O)(=O)c2cccc3cccnc23)CC1)N1CCCC1 (configuration not stated) | 18.4% (inactive)
CCC(=O)Nc1c(-c2ccc(Cl)cc2)c(=O)c2ccccc2n1C | 2.21% (inactive)
COc1c([N+](=O)[O-])c(=O)oc2ccccc12 | -1.15% (inactive)
CCOc1c(C)cc(S(=O)(=O)NCc2cccnc2)c(C)c1C | -2.75% (inactive)
Cc1ccc(C(=O)Nc2ccc(C(=O)O)cc2NC(=O)c2ccc(C)cc2)cc1 | -8.11% (inactive)
CCOc1ccc(OCc2cccc(C(=O)O)c2)cc1 | -1.67% (inactive)
COc1ccc(C(=O)Nc2ccc(OCc3ccccc3)cc2)cc1[N+](=O)[O-] | 20.1% (inactive)

SMILES | activity change, negative = inhibition
CCCCN(C)C(=O)CCC(=O)Nc1ccc2nc(N3CCN(C)CC3)cc(C)c2c1 | 0.044% (inactive)
CC(C)CC(NC(=O)C1CCCN1C(=O)[C@@H](C)NC(=O)OCc1ccccc1)C(=O)NCC(N)=O (some centres not stated) | -0.054% (inactive)
CC(=O)c1ccc(NC(=O)C(C)n2nc(-c3ccccc3)c3cc(Cl)ccc32)cc1 (configuration not stated) | -1.25% (inactive)
CC1Cc2ccccc2N1C(=O)C12CCC(C)(C(=O)C1)C2(C)C (configuration not stated) | -7.93% (inactive)
O=S(=O)(/N=C(/c1ccccc1Cl)N1CCOCC1)c1ccccc1 | -5.16% (inactive)
O=C(c1cc(Cl)ccc1Cl)N1CCOCC1 | -1.28% (inactive)
COc1cc(SC)ccc1C(=O)NCC1CCCO1 (configuration not stated) | -2.99% (inactive)
COCC(C)NC(=O)c1ccc2nc(-c3ccccc3)c(-c3ccccc3)nc2c1 (configuration not stated) | 2.21% (inactive)
CCn1cc(S(=O)(=O)Nc2ccc3c(c2)OCCO3)cn1 | 36.6% (inactive)
Cc1nc(SCC(=O)NCC2CCCO2)[nH]c(=O)c1C (configuration not stated) | 0.854% (inactive)
O=C(Cc1ccccc1F)Nc1ccc(S(=O)(=O)N2CCCCC2)cc1 | -1.75% (inactive)
O=C(N1CCCCC1)N1CCN(S(=O)(=O)c2ccccc2)CC1 | -7.11% (inactive)
C=CCNC(=S)Nc1sc2c(c1C#N)CCCC2 | -6.78% (inactive)
CCOc1ccc(NC(=S)N(CCc2ccncc2)C(C)C)cc1 | 0.037% (inactive)
Cc1ccc([N+](=O)[O-])c(OCCCN2CCC(Cc3ccccc3)CC2)c1 | 0.591% (inactive)
COc1cc(NC(=O)Cn2ncc(Cl)c(Cl)c2=O)c(C)cc1[N+](=O)[O-] | -74.7% (inactive)
O=C(OCn1ncc(Cl)c(Cl)c1=O)c1ccccc1Cl | 19.6% (inactive)
CCCNC(=O)NC1C(NC(=O)NCCC)N(C)C(=O)N1C (configuration not stated) | -1.63% (inactive)
CCc1ccc(NC(=O)C2C3CCC(O3)C2C(=O)O)cc1 (configuration not stated) | 5.37% (inactive)
Cc1ccc(S(=O)(=O)N(C)c2ccccc2C(=O)NC2CCCC2)cc1 | -7.71% (inactive)
S=c1[nH]nc(-c2cnccn2)n1-c1ccccc1 | -8.92% (inactive)
Cc1ccc(NC(=O)COC(=O)Cn2cnc3ccccc32)cc1S(=O)(=O)N(C)C | -0.192% (inactive)
O=C(Nc1ccc2[nH]ncc2c1)c1ccccc1Cl | -0.069% (inactive)

SMILES | activity change, negative = inhibition
O=C(O)c1ccc(N/N=C/c2ccc(OC(=O)c3ccccc3Cl)cc2)cc1 | -3.02% (inactive)
CC(C)c1ccc(/C=N/Nc2ccc(C(=O)O)cc2)cc1 | 10.4% (inactive)
N#C/C(=C\Nc1ccc2cn[nH]c2c1)c1nc(-c2ccccc2)cs1 | 3.6% (inactive)
CCOC(=O)c1ccc(Cl)c(NC(=O)c2cccnc2)c1 | -3.1% (inactive)
CCc1ccc(NC(=O)CSc2ccc(-c3cccnc3)nn2)cc1 | 4.37% (inactive)
Cc1ccc(NC(=O)c2cc(NC(=O)c3ccco3)ccc2N2CCOCC2)cc1 | -3% (inactive)
O=C(NC(=S)Nc1ccc2oc(=O)ccc2c1)c1cc2ccccc2o1 | 15.4% (inactive)
O=c1c2c3c(sc2nc(NCCOCCO)n1Cc1ccco1)CCCCC3 | 10.9% (inactive)
COc1ccc(NC(=O)c2cc3cc(OC)ccc3oc2=N)cc1 | -4.04% (inactive)
COc1cccc(/C=C/C(=O)NCc2ccc3c(c2)OCO3)c1 | -6.73% (inactive)
CCOC(=O)/C(C#N)=C/c1cc(C)n(-c2ccccc2)c1C | -2.19% (inactive)
Cc1cccc(NC(=O)c2sc(-c3ccccc3)nc2-c2ccc([N+](=O)[O-])cc2)c1 | -7.95% (inactive)
OC1(c2ccc(Br)cc2)CCN(Cc2cccc(Br)c2)CC1 | -3.81% (inactive)
Cn1ccnc1SCC(=O)N(C1CCCCC1)C1CCCCC1 | -3.07% (inactive)
COc1cc(C(=O)N(C)C2CCCN(Cc3ccccc3F)C2)cc(OC)c1OC (configuration not stated) | 3.93% (inactive)
CS(=O)(=O)N(CC(=O)O)c1ccc(C23CC4CC(CC(C4)C2)C3)cc1 | 7.89% (inactive)
O=C(CCC1CCCNC1)c1ccccc1 (configuration not stated) | 4.57% (inactive)
CC(=O)c1cnn(-c2c(Cl)cc(Cl)cc2Cl)c1C | 2.88% (inactive)
CC(C)Oc1ccc(C(=O)O)cc1 | -1.52% (inactive)
NC(=O)c1ccsc1NC(=O)C1CCCCC1 | 3.52% (inactive)
COC(=O)c1cccc(N2C(=O)C3CC=CCC3C2=O)c1 (configuration not stated) | -7.46% (inactive)
O=C(N/N=C/c1ccc(F)cc1)c1ccc(OCc2ccccc2)cc1 | -6.34% (inactive)
COc1ccc(C(=O)Nc2ccccc2C(=O)N/N=C/c2ccc(O)c(OC)c2)cc1 | -5.62% (inactive)

SMILES | activity change, negative = inhibition
O=C(N/N=C/c1cc([N+](=O)[O-])ccc1O)c1ccncc1 | -7.98% (inactive)
CCOc1cc(N2CCOCC2)c(OCC)cc1NC(=O)c1cc(-c2ccco2)nc2ccccc12 | -12.4% (inactive)
COC(=O)[C@H](C)NC(=O)NCCC1=CCCCC1 | -2.47% (inactive)
Cc1ccc(C(=O)/C=C/Nc2ccccn2)cc1 | -0.009% (inactive)
COC(=O)c1nn(-c2cccc(C(F)(F)F)c2)c(=O)cc1Sc1ccccn1 | -0.462% (inactive)
CCCCOc1ccc(C2C(=O)N(C3CCCCC3)CC(=O)N2CC2CCCO2)cc1 (configuration not stated) | 3.16% (inactive)
CCOC(=O)c1c(C)[nH]c(C2=NNC(=Nc3cccc(Cl)c3)SC2)c1C | 6.15% (inactive)
CC(C)(C)N=C1NN=C(c2ccc(Cl)cc2)CS1 | -0.077% (inactive)
CC(C)(C)c1ccccc1NC(=O)NC1CCN(Cc2c(F)cccc2Cl)CC1 | 6.36% (inactive)
COc1ccccc1NC1=C(Cl)C(=O)N(C2CCCCC2)C1=O | -7.56% (inactive)
CCOC(=O)Cc1csc(NC(=O)c2sc3nc4ccc(CC)cc4cc3c2N)n1 | 0.721% (inactive)
O=C1c2ccccc2C(O)N1c1ccccc1 (configuration not stated) | -5% (inactive)
Cc1ccnc(N2CCCC(C(=O)NCc3cccs3)C2)n1 (configuration not stated) | -3.11% (inactive)
O=C(O)CCn1cc(/C=C2\NC(=S)N(c3ccccc3)C2=O)c(-c2ccc(Br)cc2)n1 | -0.659% (inactive)
Cc1noc(C)c1COc1ccc(C(=O)OCC(=O)Nc2c(C)n(C)n(-c3ccccc3)c2=O)cc1 | -3.94% (inactive)
COc1cccc(CNc2ccc(S(N)(=O)=O)cc2)c1OC | -1.4% (inactive)
COc1cc(/C=C/c2nc(N)nc(-c3ccccc3O)n2)cc(OC)c1OC | 18.8% (inactive)
CN=c1scc(-c2ccccc2F)n1/N=C/c1ccc[nH]1 | -4.98% (inactive)
Cc1cc(C)c(NC(=O)CSc2nnc(-c3ccncc3)n2Cc2ccco2)c(Cl)c1 | -3.6% (inactive)
CCOc1ccc(NCc2nnc(SCc3ccccc3Cl)n2-c2ccccc2)cc1 | -11.4% (inactive)
